# WT yeast gro inh = growth inhibition of WT strain, primary screen, mitochondrial fusion inhibitor project, WT and mutant strains, chemical genetic; mitochondrial fusion phenotypic screen; 2.1% of 190,000 active; inhibition, % at 10 µM; in the data active = inhibition above about 58%; tested in S. cerevisiae
# TPT1 inh = Candida albicans TPT1 enzyme inhibitors, primary screen, biochemical, fluorescence polarization. inhibition, % at 5 µM. tRNA 2'-phosphotransferase TPT1 (Candida albicans SC5314). recombinant caTPT1, FP RNA substrate dephosphorylation. 0.81% of 300,000 active;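 active = inhibition above the mean of all tested compounds plus 3 SD, set per screening campaign, cut at about 24% in these data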;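 also: plate controls were DMSO alone for no effect and ferristatin control at 100 nM for full effect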
# Rtt109 HAT inh = inhibitors of C. albicans Rtt109/Vps75 HAT, primary screen, biochemical, ThioGlo CoA-SH fluorescence, plate reader; Histone acetyltransferase RTT109 (Candida albicans (strain SC5314 / ATCC MYA-2876)), …; purified Rtt109/Vps75, 4 h; inhibition, % at 34.9 µM; 0.16% of 330,000 active; AID 540336, 2011;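 active = inhibition of at least 50% in every replicate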
# PHOSPHO1 inh = PubChem AID 1565; Phosphoethanolamine/phosphocholine phosphatase (Homo sapiens), Q8TCT1; recombinant PHOSPHO1, absorbance phosphatase assay; inhibition, % at 13.3 µM; 1.1% of 290,000 active; in the data active = inhibition above about 60%
# Target sequence (Q8TCT1 whole entry, looked up): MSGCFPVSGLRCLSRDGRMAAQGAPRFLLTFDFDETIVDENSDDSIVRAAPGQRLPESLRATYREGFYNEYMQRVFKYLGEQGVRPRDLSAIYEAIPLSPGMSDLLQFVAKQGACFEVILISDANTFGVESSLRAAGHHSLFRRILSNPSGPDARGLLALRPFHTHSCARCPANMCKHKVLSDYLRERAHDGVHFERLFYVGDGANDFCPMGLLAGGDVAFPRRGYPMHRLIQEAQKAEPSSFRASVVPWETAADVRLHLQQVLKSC
# Platelet DG rel = inhibitors of platelet dense granule secretion, primary screen, cell-based, MLPCN, human platelets; human platelet-rich plasma, SFLLRN dense granule ATP release, luminescence; inhibition, %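 (compounds screened at 7.5 µM in platelet-rich plasma)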; 0.22% of 300,000 active;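 active = mean replicate score, as percent of positive control, at or above 50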
# SKKanGAS inh = S. pyogenes SKKanGAS growth inhibitors in kanamycin, primary screen, streptokinase expression inhibitor project, SKKanGAS strain, BacTiter-Glo luminescence. 1.3% of 300,000 active. inhibition, % at 7.5 µM. 6 h;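 active = mean replicate score, as percent of positive control median, at least 50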;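 also: strain carries kanamycin resistance gene driven by streptokinase promoter and grows in 40 µg/ml kanamycin; loss of luminescence reflects streptokinase promoter inhibition or plain growth inhibition; 0% = median of DMSO wells and 100% = positive control at its reference dose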
# * hit, by the source's call; . = no result given. Compounds with a hit are over-represented: about 3.9% of the library has one in this group of screens.
SMILES,WT yeast gro inh,TPT1 inh,Rtt109 HAT inh,PHOSPHO1 inh,Platelet DG rel,SKKanGAS inh
COc1ccc(N(C)S(=O)(=O)c2ccc3c(c2)NC(=O)CC(=O)N3)c(OC)c1,.,-1,11,70*,13,-4
O=C(c1ccccc1)N1N=C(c2ccccc2)CC1c1ccccc1O (centres undefined),67*,-3,-2,13,-1,4
Cc1cc(NC(=O)CN2CC(C)OC(C)C2)n(-c2nc3ccccc3s2)n1 (centres undefined),-18,1,5,12,-5,0
CCC(=O)c1ccc(OCC(=O)Nc2cccc(S(=O)(=O)N3CCCCCC3)c2)cc1,.,.,-1,.,.,.
COc1ccc(NC(=O)CSc2nc(O)cc(=O)n2-c2ccccc2)cc1,.,.,6,47,5,88*
Cc1cc(C(=O)OC(C(=O)Nc2cccc(C(F)(F)F)c2)c2ccccc2)c(C)o1 (centres undefined),48,1,1,-16,-10,71*
CCOC(=O)c1c(C)[nH]c(C(=O)OCC(O)=C(C#N)c2nc3ccccc3[nH]2)c1C,.,.,2,.,.,.
CC(C)c1nc(NCc2ccccc2)c(C#N)c2c1CCCC2,-13,-4,0,1,-2,79*
C=CCN(C(=O)c1cccc(S(=O)(=O)N2CCN(C)CC2)c1)c1nc(-c2ccccc2)cs1,59*,2,-10,19,-28,-2
O=C(Nc1cccc(-c2csc(Nc3ccc(Cl)cc3)n2)c1)c1ccccc1,.,1,-4,44,1,91*
CCOC(=O)[C@H]1[C@H]2COc3ccc(Br)cc3[C@@H]2N2C(=O)c3cc(F)c(F)cc3NC(=O)[C@@]12C,.,-2,6,.,.,.
CCn1c(=O)cc(N2CCN(Cc3ccccc3)CC2)[nH]c1=O,.,-2,-2,0,53*,-4
COc1ccc(C(=O)Nc2nc3ccccc3s2)cc1OC,68*,-3,0,-15,-1,6
O=C(O)c1oc2ccccc2c1CSc1ccc(Cl)cc1,.,0,5,16,-7,-1
Oc1ccccc1-c1nc(/C=C/c2ccccc2)nn1-c1ccccc1,64*,3,18,-19,8,15
CC(=O)NC1N=C(C)N(c2ccccc2)C1=O (centres undefined),4,-1,5,100*,17,-1
CC1=NN(C(N)=S)C(=O)C1N=Nc1c(Br)cc(Br)cc1Br (centres undefined),.,0,14,44,9,66*
CC1Cc2ccccc2N1C(=O)CSc1nnnn1C(C)C (centres undefined),5,1,-5,62*,-1,3
COc1ccccc1C(=O)N/N=C/c1ccc2c(c1)OCO2,.,3,0,0,13,-2
c1csc(C(c2nnnn2C2CCCC2)N2CCCC3(CCCCC3)C2)c1 (centres undefined),70*,-4,4,22,13,33
Cc1nnc(NC(=O)c2cc(-c3ccncc3)nc3c(C)cccc23)s1,.,0,-4,20,-9,0
O=C(O)c1cccc(Sc2cc(Cl)ccc2C(=O)O)c1,.,.,-4,.,.,.
CC(C)(C)OC(=O)C[C@H]1C/C=C\C[C@@H](CC(=O)N[C@@H](CO)Cc2ccccc2)C(=O)N2CCC[C@@H]2COC1=O,.,.,-8,.,.,.
N/C(=N\OC(=O)c1cc(-c2ccccc2)nc2ccccc12)c1ccccn1,66*,1,.,39,3,16
CCOC(=O)c1cnc(-n2nc(C)cc2C)nc1NCc1ccccc1,65*,4,8,55,-1,89*
O=C(Nc1cccc(Cl)c1N1CCCC1)c1ccc([N+](=O)[O-])o1,16,-4,3,4,.,.
